Measured values from PubChem BioAssay AID1347075 (National Center for Advancing Translational Sciences (NCATS), 2019).
In all, about 400,000 compounds went through this assay and about 5,500 (1.4%) were called active. Entries that show only a call come without a potency. Inconclusive results (about 9%) are left out. Calls follow the shape of the dose curve; as a rule, active = well fitted cell-killing curve with a large enough effect; inconclusive = small, poorly fitted or top-dose-only effect, or effect the other way; inactive = flat fitted curve, though single readings scatter. This excerpt belongs to a sample that is enriched for actives.

experiment: qHTS assay for MDR1-selective chemotherapeutics: Primary screen using the parental adenocarcinoma cell KB-3-1; settings: KB-3-1 viability, CellTiter-Glo ATP luminescence, 72 h; series mostly up to 46.1 µM; also: nearly all actives have a fitted effect of over 60% in size
Excerpt: A prime difficulty in effectively treating cancer is the development of cellular resistance to multiple structurally unrelated anticancer drugs, a phenomenon known as multidrug resistance (MDR). […] Numerous strategies to overcome P-gp-mediated MDR have been explored, including the design of drugs that evade recognition and efflux, and development of inhibitors to block efflux and restore drug accumulation. […] An alternative approach is to exploit resistance by identifying drugs that target MDR cells over the non-resistant parental cells from which they were selected. […] The development of MDR1-selective agents represents a new strategy for resolving multidrug resistance, as it remains a long-standing clinical challenge for cancer chemotherapy.
Our goal is to identify compounds that selectively kill P-gp-expressing MDR cells. We will identify MDR1-selective compounds by comparing toxicity of compounds in the screening library against parental, drug-naive (KB-3-1) adenocarcinoma cells as well as their drug-selected MDR sub-line (KB-V1). The differential toxicity of compounds against these two cell lines will be used to identify MDR1-selective compounds, whose cytotoxicity is potentiated, rather than diminished, by P-gp expression. This assay will be utilized to conduct a quantitative high-throughput screen (qHTS) in collaboration with the NIH Chemical Genomics Center to identify selective agents, and probe hits arising from the screen will be validated using secondary assays and characterized through a well-established follow-up research program. This screen was run against the entire NCGC library collection of about 400,000 compounds.
NIH Molecular Libraries Probe Production Network [MLPCN]
NIH Chemical Genomics Center [NCGC]
PI: Michael Gottesman PhD, National Cancer Institute, NIH
Briefly, 5 microL of media containing either KB-3-1 cells (columns 1-2, 4-48) are dispensed into Greiner white, treated solid-bottom 1536-well assay plates (media-only control is added to column 3). Compounds are then transferred via Kalypsys pin tool equipped with 1536-pin array (10 nL slotted pins, V&P Scientific, San Diego, CA). Following addition of compound, the plates are incubated at 37 degrees C for 72 hours. CellTiter-Glo (2.5 µL/well) is then added, and the plates are read in a ViewLux reader (Perkin-Elmer, clear luminescence filter, 1 second exposure, 1x binning) following a 10 minute incubation. All cells are dispensed in DMEM phenol-red free media containing 10% FBS.
Library plates were screened starting from the lowest and proceeding to the highest concentration. Vehicle-only plates, with DMSO being pin-transferred to columns 5-48, will be inserted uniformly at the beginning and the end of each library in order to monitor and record any shifts in the background, which can be affected by reagent dispensers or loss in enzyme activity over time. Screening data will be corrected, normalized, and concentration-effect relationships will be derived by using publicly-available NCGC, NCATS curve fitting algorithms (http://ncgc.nih.gov/pub/openhts).
Potency is read from the fitted curve at half-maximal effect.

Structure (SMILES)	Potency
COc1ccc(CCNc2ncnc3onc(-c4ccc(Cl)cc4)c23)c(OC)c1	inactive
CC(C)CC(COCc1ccc(Cl)cc1)N1CCN(C(=O)c2ccc(C(F)(F)F)cc2)CCC1=O (stereo unspecified)	18.4 µM (active)
O=[N+]([O-])c1ccccc1S(=O)(=O)Nc1cccc2cccnc12	inactive
O=C(Cc1ccc([N+](=O)[O-])cc1)NCCc1ccc2c(c1)OCO2	inactive
CSc1nn(Cc2cccc(C)c2)c(N)c1S(=O)(=O)c1ccccc1	inactive
COc1ccc2c(CC(=O)N3CCc4cc(OC)c(OC)cc4C3)coc2c1	inactive
Brc1ccccc1/C=N/Nc1nc2ccccc2o1	inactive
COc1ccc(N2CCN(C(=O)C3CCCN(C(=O)c4cc5sccc5n4C)C3)CC2)cc1 (stereo unspecified)	inactive
CC(C)c1ccc2oc(-c3cc(NC(=O)c4cccs4)ccc3Cl)nc2c1	inactive
CCOCCC(=O)Nc1ccc2c(c1)c(=O)n(C)n2-c1ccc2ccccc2c1	3.66 µM (active)
CC(C)Cn1c(=O)c2ccccc2n2c(-c3cccc(Cl)c3)nnc12	inactive
COc1cc(OC)c(N2CC(C(=O)Nc3cc(Cl)ccc3N3CCOCC3)CC2=O)cc1Cl (stereo unspecified)	5.8 µM (active)
Cc1ccc(C)c(S(=O)(=O)n2nc(C)c(S(=O)(=O)N3CCC(C)CC3)c2C)c1	inactive
CC(=O)c1cc(NC(=O)c2ccccc2)c(=O)oc1/C=C/N(C)C	inactive
Cc1cc(C(=O)OCC(=O)NCc2ccco2)c(C)n1-c1ccccc1	4.61 µM (active)
O=C(CN1CCCCCC1)Nc1ccc(S(=O)(=O)N2CCCCC2)cc1	inactive
Cc1sc2ncn(CC(=O)N3CCN(c4ccc(F)cc4)CC3)c(=O)c2c1S(=O)(=O)N1CCN(c2ncccn2)CC1	inactive
CC1=C(C(=O)Nc2ccccc2)C(c2ccc(C)cc2)n2nc(SCc3ccccc3C)nc2N1 (stereo unspecified)	inactive
COc1ccc(CNc2nnnn2C)cc1	inactive
COc1ccc(C(=O)/C=C/Nc2ccccn2)cc1	inactive
COc1cc(/C=C2\Oc3ccc(C#Cc4ccc(O)cc4)cc3C2=O)cc(OC)c1	16.4 µM (active)
CCOCCn1ccc2c(OCC(=O)NCc3ccc(C)cc3)cccc2c1=O	inactive
O=C(NCc1ccc2c(c1)OCO2)c1cc([N+](=O)[O-])ccc1N1CCOCC1	5.17 µM (active)
CCn1c(=O)c(=O)n(CC)c2cc(S(=O)(=O)N3CCc4ccccc43)ccc21	20.6 µM (active)
Cc1ccc(-c2nc(CS(=O)(=O)CC(=O)NCc3ccccc3Cl)c(C)o2)cc1	inactive
Cc1ccc(Cn2c(C)c3cnn(CC(=O)NCc4ccccn4)c(=O)c3c2C)cc1	inactive

Structure (SMILES)	Potency
O=C(Nc1ccon1)c1nc[nH]c1C(=O)NCc1ccccc1	5.8 µM (active)
COc1ccc(-c2cc(NC(C)=O)c3ncc(-c4cc(OC)c(OC)c(OC)c4)n3c2)cn1	5.8 µM (active)
CCOc1ccc(N(CC)S(=O)(=O)N2CCCC(C(=O)NCc3ccc(SC)cc3)C2)cc1 (stereo unspecified)	inactive
Cc1nc2c(c(C)nn2-c2ccccc2)c(C)c1CCC(=O)NCCc1ccc(Cl)cc1	inactive
CCc1cnc2c(c1SCC(=O)c1ccccc1)c(=O)n(C)c(=O)n2C	inactive
Cc1ccc(Nc2nc3ccccc3nc2-n2nc(C)cc2C)c(Cl)c1	inactive
COc1cc2[nH]c(C)c(CCN3CCN(c4ccccc4)CC3)c2cc1OC	inactive
COc1ccc(CNc2nc(-c3ccc(Cl)cc3)cc(C(F)(F)F)n2)cc1	inactive
CC(=O)Nc1cccc(C(=O)OCC(=O)c2ccc3c(c2)OCO3)c1	inactive
CC(C)c1ccc(NC(=O)c2cc(S(=O)(=O)N3CCc4ccccc4C3)ccc2F)cc1	inactive
CO[C@H]1O[C@@H]2O[C@@]3(C)CC[C@@H]4[C@@H](C)CC[C@@H]([C@H]1C)[C@@]24OO3	inactive
CCC(C)N(c1ccc(/C=C/c2ccnc3ccccc23)cc1)C(C)CC (stereo unspecified)	inactive
COc1nc(N=C(N)N)nc2c(C)cccc12	inactive
CCOC(=O)N1CCN(S(=O)(=O)c2ccc(C(=O)Nc3ccc(F)cc3F)cc2)CC1	4.61 µM (active)
Cc1ccccc1CN1CCC(CNC(=O)c2cc3ccc4cccnc4c3[nH]2)CC1	inactive
CCCn1nnc2sc3c(c2c1=O)CCC(C)C3 (stereo unspecified)	inactive
Cc1noc(C)c1COC(=O)COc1ccc(-c2ccccc2)cc1	inactive
Cc1ccc(Cl)cc1NC(=O)C(C)n1nnc2sc(-c3ccccc3)cc2c1=O (stereo unspecified)	inactive
COc1ccc(-n2c(SCC(=O)Nc3ccc(Cl)c(C)c3)nc3n[nH]c(C)c3c2=N)cc1	inactive
CCOC(=O)c1cc2c(=O)n3ccccc3nc2n(Cc2ccco2)c1=NC(=O)c1ccc(F)cc1	inactive
Cc1ccc(C)c(S(=O)(=O)c2nnn3c2nc(N2CCOCC2)c2sccc23)c1	inactive
COc1ccc(-c2cccc(NS(=O)(=O)c3cc(C)c(OC)c(C)c3C)c2)nn1	3.66 µM (active)
CCOC(=O)C1=C(CCc2ccccc2)NC(=O)NC1c1ccc2ccccc2c1 (stereo unspecified)	23.1 µM (active)
CN(CCC#N)c1ccc(C=O)cc1	inactive
COc1ccc2ncc3c(-c4ccc(C)c(C)c4)nn(CC(=O)NC4CCCC4)c3c2c1	inactive
COc1cccc(NC(=O)CSc2cc(=O)n(C)c3ccc(Cl)cc23)c1	inactive

Structure (SMILES)	Potency
COc1ccc(-c2noc(CCC(=O)N(C)c3ccccc3C)n2)cc1	inactive
CC(=O)c1cc(-c2ccccc2)[nH]c1N1CCCC1	inactive
CC(=O)c1ccc(NS(=O)(=O)c2ccc(-c3cc(C)no3)s2)cc1	inactive
CCCn1c(=N)c(C(=O)NCc2ccccc2)cc2c(=O)n3cccc(C)c3nc21	inactive
CCOc1ccc(NC(=O)CCC(=O)N2CC(C)Oc3ccc(C)cc32)cc1 (stereo unspecified)	inactive
CCN(CC)CCNC(=O)c1ccc(NS(=O)(=O)c2ccc3c(c2)OCCO3)cc1	inactive
CC(C)C(=O)Nc1cccc(NC(=O)c2ccc([N+](=O)[O-])cc2Cl)c1	inactive
O=C(Nc1ccccc1Cl)/C(Cl)=C(\Cl)S(=O)c1ccccc1 (stereo unspecified)	6.51 µM (active)
COc1ccc(S(=O)(=O)NCc2cccn2Cc2cccc(C)c2)cc1	inactive
COc1cc(OC)c(C2C=C(C(=O)O)Nc3ncnn32)cc1OC (stereo unspecified)	inactive
O=C(Nc1ccc(S(=O)(=O)N2CCc3ccccc3C2)cc1)c1ccccc1	18.4 µM (active)
COc1cccc(CNC(=O)c2nnn(CC(=O)Nc3cc(C)ccc3C)c2N)c1	inactive
CN(C)c1ccc(/C=C2\C=Cc3ccccc32)cc1Br	inactive
COc1ccccc1NC(=O)C1=C(C)Nc2ncnn2C1c1sccc1C (stereo unspecified)	inactive
CCOC(=O)CSC1=Nc2ccccc2C2=NC(CCC(=O)NCc3ccc(F)cc3)C(=O)N12 (stereo unspecified)	inactive
Cc1ccc(CNC(=O)c2cc(-c3ccccc3C)n(CC3CC(c4cccc([N+](=O)[O-])c4)=NO3)n2)cc1 (stereo unspecified)	inactive
Cc1cc(C)cc(-n2ccnc2SCC(=O)Nc2nc3ccccc3s2)c1	inactive
Cc1cccc(NC(=O)Cn2cc(S(=O)(=O)Cc3ccccc3Cl)c3ccccc32)c1	inactive
COc1cccc(-c2cc(NC(C)=O)c3ncc(-c4cccc(C(C)=O)c4)n3c2)c1	inactive
O=C(/C=C/c1ccc(Cl)cc1)N1CCN(c2ccccc2[N+](=O)[O-])CC1	inactive
CCn1c(C)c(C)c2cc(C(=O)N3CCN(c4cccc(C)c4C)CC3)ccc21	inactive
COc1cc2nc(SCc3ccc(F)cc3)n3nc(CCn4c(C)nc5ccccc54)nc3c2cc1OC	inactive
CCOC(=O)C1CCN(C(c2ccc(F)cc2)c2sc3nc(-c4ccco4)nn3c2O)CC1 (stereo unspecified)	inactive
CCC1CCCCN1S(=O)(=O)c1ccc(NC(=O)c2cc(=O)c3ccccc3o2)cc1 (stereo unspecified)	inactive
O=S(=O)(NCC(c1ccccc1)N1CCc2ccccc21)c1ccccc1 (stereo unspecified)	inactive
Cc1ccccc1OCCSc1nc2ccc(NC(=O)c3ccco3)cc2s1	inactive

Structure (SMILES)	Potency
CCCOc1ccc(NC(=O)CC2C(=O)N(C)C(=S)N2Cc2ccc3c(c2)OCO3)cc1 (stereo unspecified)	18.4 µM (active)
COc1ccc(-c2ccc(=O)n(CC(=O)Nc3ccc(Br)cc3F)n2)cc1	inactive
CN(C)c1ccc(/C=C/C(=O)c2ccc(O)cc2)cc1[N+](=O)[O-]	20.6 µM (active)
COc1ccccc1CCNC(=O)C(=O)NCCC1CCCCN1S(=O)(=O)c1cccs1 (stereo unspecified)	inactive
Cc1csc(NCC(=O)c2c[nH]c3ccccc23)n1	inactive
CC1CN(C(=O)N2CCC(C(=O)NCc3ccco3)CC2)c2cc(Cl)ccc2O1 (stereo unspecified)	inactive
COc1ccc(-c2cc(-c3nc(-c4cc(OC)c(OC)c(OC)c4)no3)[nH]n2)c(OC)c1	inactive
COc1ccc(C(=O)c2oc3ccccc3c2NC(=O)COc2cccc(C)c2)cc1	inactive
CCOC(=O)c1ccc2c(c1)nc(C)n2CC	inactive
NS(=O)(=O)c1ccc2nc(NC(=O)COc3ccccc3)sc2c1	inactive
Cc1ccc(F)cc1S(=O)(=O)N1CCC(c2nc3ccccc3s2)CC1	inactive
Cc1c(Nc2cc(N3CCCC(C)C3)c3nonc3c2[N+](=O)[O-])c(=O)n(-c2ccccc2)n1C (stereo unspecified)	inactive
CCOc1ccc(N(CC)C(=O)c2cc3c(=O)oc4ccccc4c3s2)cc1	inactive
Fc1ccc(-c2csc(-c3ccc(C4SCCS4)cc3)n2)cc1F	inactive
Cc1ccccc1-c1cc(C(=O)NCC2CC2)n(CC2CC(c3cccnc3)=NO2)n1 (stereo unspecified)	inactive
COc1cccc(CNC(=O)c2nnn(CC(=O)Nc3cc(Cl)ccc3C)c2N)c1	inactive
Cc1cccc(CN2Cc3cccc4c3[C@H](C=CC4)CC2=S)c1	inactive
CN(C(=O)CSc1nc2ccccc2n1Cc1ccccc1C#N)c1ccccc1	inactive
O=C1CCCC2=C1[C@@]1(CCC(c3ccccc3)C1)N=C(Nc1nc3ccccc3o1)N2 (stereo partly specified)	inactive
COC(=O)Nc1nc2ccc(Sc3ccccc3)cc2[nH]1	1.46 µM (active)
CCOC(=O)C/C(C)=N\Nc1ccc([N+](=O)[O-])cc1[N+](=O)[O-]	inactive
CC(=O)c1ccc(NC(=O)COc2ccccc2-c2nc(-c3ccccc3)no2)cc1	inactive
O=C(NCCNc1ccc([N+](=O)[O-])cc1Cl)c1ccccc1F	inactive
